Source: PubChem BioAssay AID1159580 (chemical genetic matrix, 2015)
The whole screen tested about 5,500 compounds, of which about 2,000 (36%) were called active. Another 18% or so got no clear call; they are omitted. Rule as the data show it: active = normalized growth mostly below about 0.91 (no sharp cut-off); inconclusive = no clear call, values can overlap the other calls; inactive = mostly above about 0.92. Some of the results follow.

Assay: chemical genetic growth profiling, strain panel (AID 1159580);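 also: tested at 20 µM; growth read once vehicle control cultures reached saturation at 30 °C; 1 = growth at the plate median or of vehicle wells; lower values mean less growth of the strain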
Details: growth OD

## Nc1ncnc2nc[nH]c12
S. cerevisiae deletion strains, locus YJR066W, strain TOR1, stronger effect = lower value
  normalized growth: 0.966 (inactive)
S. cerevisiae deletion strains, locus YKL009W, strain mrt4, stronger effect = lower value
  normalized growth: 0.942 (inactive)
S. cerevisiae deletion strains, locus YKL068W, stronger effect = lower value
  normalized growth: 1.03 (inactive)
S. cerevisiae deletion strains, locus YKL085W, strain MDH1 (second series), stronger effect = lower value
  normalized growth: 1.01 (inactive)
S. cerevisiae deletion strains, locus YKL085W, strain MDH1, stronger effect = lower value
  normalized growth: 1.01 (inactive)
S. cerevisiae deletion strains, locus YKL160W, strain elf1, stronger effect = lower value
  normalized growth: 0.995 (inactive)
S. cerevisiae deletion strains, locus YKR001C, strain vps1, stronger effect = lower value
  normalized growth: 0.319 (active)
S. cerevisiae deletion strains, locus YKR026C, strain gcn3, stronger effect = lower value
  normalized growth: 0.996 (inactive)
S. cerevisiae deletion strains, locus YKR091W, strain srl3, stronger effect = lower value
  normalized growth: 0.99 (inactive)
S. cerevisiae deletion strains, locus YLL001W, strain dnm1, stronger effect = lower value
  normalized growth: 0.965 (inactive)
S. cerevisiae deletion strains, locus YLL026W, stronger effect = lower value
  normalized growth: 0.994 (inactive)
S. cerevisiae deletion strains, locus YLL041C, strain sdh2, stronger effect = lower value
  normalized growth: 0.991 (inactive)
S. cerevisiae deletion strains, locus YLR027C, strain aat2, stronger effect = lower value
  normalized growth: 0.997 (inactive)
S. cerevisiae deletion strains, locus YLR039C, strain RIC1, stronger effect = lower value
  normalized growth: 0.443 (active)
S. cerevisiae deletion strains, locus YLR058C, strain SHM2, stronger effect = lower value
  normalized growth: 0.908 (inactive)
S. cerevisiae deletion strains, locus YLR102C, strain apc9, stronger effect = lower value
  normalized growth: 0.997 (inactive)
S. cerevisiae deletion strains, locus YLR113W, strain HOG1, stronger effect = lower value
  normalized growth: 1.04 (inactive)
S. cerevisiae deletion strains, locus YLR221C, strain rsa3, stronger effect = lower value
  normalized growth: 0.964 (inactive)
S. cerevisiae deletion strains, locus YLR258W, strain gsy2, stronger effect = lower value
  normalized growth: 0.985 (inactive)
S. cerevisiae deletion strains, locus YLR262C, strain YPT6 (second series), stronger effect = lower value
  normalized growth: 1.01 (inactive)
S. cerevisiae deletion strains, locus YLR262C, strain YPT6, stronger effect = lower value
  normalized growth: 0.514 (active)
S. cerevisiae deletion strains, locus YLR268W, strain sec22, stronger effect = lower value
  normalized growth: 0.795 (active)
S. cerevisiae deletion strains, locus YLR320W, strain mms22, stronger effect = lower value
  normalized growth: 0.973 (inactive)
S. cerevisiae deletion strains, locus YLR330W, strain CHS5, stronger effect = lower value
  normalized growth: 0.842 (active)
S. cerevisiae deletion strains, locus YLR342W, strain FKS1 (second series), stronger effect = lower value
  normalized growth: 0.864 (inactive)
S. cerevisiae deletion strains, locus YLR342W, strain FKS1, stronger effect = lower value
  normalized growth: 0.983 (inactive)
S. cerevisiae deletion strains, locus YLR357W, strain rsc2, stronger effect = lower value
  normalized growth: 0.972 (inactive)
S. cerevisiae deletion strains, locus YLR370C, strain arc18, stronger effect = lower value
  normalized growth: 0.983 (inactive)
S. cerevisiae deletion strains, locus YLR371W, strain rom2, stronger effect = lower value
  normalized growth: 0.985 (inactive)
S. cerevisiae deletion strains, locus YLR384C, strain iki3, stronger effect = lower value
  normalized growth: 0.987 (inactive)
S. cerevisiae deletion strains, locus YLR418C, strain cdc73, stronger effect = lower value
  normalized growth: 0.612 (active)
S. cerevisiae deletion strains, locus YML016C, strain PPZ1, stronger effect = lower value
  normalized growth: 1.04 (inactive)
S. cerevisiae deletion strains, locus YML032C, strain rad52, stronger effect = lower value
  normalized growth: 0.972 (inactive)
S. cerevisiae deletion strains, locus YML120C, strain ndi1, stronger effect = lower value
  normalized growth: 0.97 (inactive)
S. cerevisiae deletion strains, locus YML124C, strain tub3, stronger effect = lower value
  normalized growth: 1 (inactive)
S. cerevisiae deletion strains, locus YMR058W, strain fet3, stronger effect = lower value
  normalized growth: 0.994 (inactive)
S. cerevisiae deletion strains, locus YMR078C, strain ctf18, stronger effect = lower value
  normalized growth: 0.988 (inactive)
S. cerevisiae deletion strains, locus YMR125W, strain sto1, stronger effect = lower value
  normalized growth: 0.978 (inactive)
S. cerevisiae deletion strains, locus YMR129W, stronger effect = lower value
  normalized growth: 0.979 (inactive)
S. cerevisiae deletion strains, locus YMR205C, strain PFK2, stronger effect = lower value
  normalized growth: 0.968 (inactive)
S. cerevisiae deletion strains, locus YMR223W, strain ubp8, stronger effect = lower value
  normalized growth: 0.846 (active)
S. cerevisiae deletion strains, locus YMR231W, strain pep5, stronger effect = lower value
  normalized growth: 0.991 (inactive)
S. cerevisiae deletion strains, locus YMR263W, strain SAP30, stronger effect = lower value
  normalized growth: 0.932 (inactive)
S. cerevisiae deletion strains, locus YMR307W, strain GAS1, stronger effect = lower value
  normalized growth: 1.18 (inactive)
S. cerevisiae deletion strains, locus YNL067W, strain RPL9B, stronger effect = lower value
  normalized growth: 0.945 (inactive)
S. cerevisiae deletion strains, locus YNL071W, strain lat1, stronger effect = lower value
  normalized growth: 0.988 (inactive)
S. cerevisiae deletion strains, locus YNL128W, strain TEP1, stronger effect = lower value
  normalized growth: 0.955 (inactive)
S. cerevisiae deletion strains, locus YNL183C, strain NPR1, stronger effect = lower value
  normalized growth: 0.97 (inactive)
S. cerevisiae deletion strains, locus YNL209W, strain ssb2, stronger effect = lower value
  normalized growth: 0.984 (inactive)
S. cerevisiae deletion strains, locus YNL233W, strain BNI4, stronger effect = lower value
  normalized growth: 0.695 (active)
S. cerevisiae deletion strains, locus YNL248C, strain rpa49, stronger effect = lower value
  normalized growth: 0.982 (inactive)
S. cerevisiae deletion strains, locus YNL250W, strain rad50, stronger effect = lower value
  normalized growth: 1.01 (inactive)
S. cerevisiae deletion strains, locus YNL271C, strain bni1, stronger effect = lower value
  normalized growth: 0.956 (inactive)
S. cerevisiae deletion strains, locus YNL298W, strain CLA4, stronger effect = lower value
  normalized growth: 0.956 (inactive)
S. cerevisiae deletion strains, locus YNL307C, strain MCK1, stronger effect = lower value
  normalized growth: 0.591 (active)
S. cerevisiae deletion strains, locus YNL322C, strain KRE1 (second series), stronger effect = lower value
  normalized growth: 0.982 (inactive)
S. cerevisiae deletion strains, locus YNL322C, strain KRE1, stronger effect = lower value
  normalized growth: 0.97 (inactive)
S. cerevisiae deletion strains, locus YNR049C, strain mso1, stronger effect = lower value
  normalized growth: 0.982 (inactive)
S. cerevisiae deletion strains, locus YNR052C, strain pop2, stronger effect = lower value
  normalized growth: 0.954 (inactive)
S. cerevisiae deletion strains, locus YOL006C, strain TOP1, stronger effect = lower value
  normalized growth: 0.783 (inactive)
S. cerevisiae deletion strains, locus YOL012C, strain htz1
  normalized growth: 0.719 (inactive)
S. cerevisiae deletion strains, locus YOL147C, strain pex11, stronger effect = lower value
  normalized growth: 0.834 (active)
S. cerevisiae deletion strains, locus YOR001W, strain rrp6, stronger effect = lower value
  normalized growth: 1 (inactive)
S. cerevisiae deletion strains, locus YOR061W, strain CKA2, stronger effect = lower value
  normalized growth: 0.995 (inactive)
S. cerevisiae deletion strains, locus YOR069W, strain VPS5, stronger effect = lower value
  normalized growth: 0.971 (inactive)
S. cerevisiae deletion strains, locus YOR070C, strain gyp1, stronger effect = lower value
  normalized growth: 0.981 (inactive)
S. cerevisiae deletion strains, locus YOR080W, strain dia2, stronger effect = lower value
  normalized growth: 0.997 (inactive)
S. cerevisiae deletion strains, locus YOR083W, strain WHI5, stronger effect = lower value
  normalized growth: 0.981 (inactive)
S. cerevisiae deletion strains, locus YOR106W, strain vam3, stronger effect = lower value
  normalized growth: 0.953 (inactive)
S. cerevisiae deletion strains, locus YOR136W, strain idh2, stronger effect = lower value
  normalized growth: 0.968 (inactive)
S. cerevisiae deletion strains, locus YOR144C, strain elg1, stronger effect = lower value
  normalized growth: 0.885 (active)
S. cerevisiae deletion strains, locus YOR184W, strain ser1, stronger effect = lower value
  normalized growth: 0.708 (active)
S. cerevisiae deletion strains, locus YOR231W, strain MKK1, stronger effect = lower value
  normalized growth: 1.01 (inactive)
S. cerevisiae deletion strains, locus YOR265W, strain rbl2, stronger effect = lower value
  normalized growth: 0.987 (inactive)
S. cerevisiae deletion strains, locus YOR270C, strain vph1, stronger effect = lower value
  normalized growth: 0.972 (inactive)
S. cerevisiae deletion strains, locus YOR290C, strain snf2, stronger effect = lower value
  normalized growth: 0.971 (inactive)
S. cerevisiae deletion strains, locus YOR316C, strain cot1, stronger effect = lower value
  normalized growth: 0.995 (inactive)
S. cerevisiae deletion strains, locus YPL051W, strain arl3, stronger effect = lower value
  normalized growth: 0.99 (inactive)
S. cerevisiae deletion strains, locus YPL055C, strain LGE1, stronger effect = lower value
  normalized growth: 0.796 (inactive)
S. cerevisiae deletion strains, locus YPL078C, strain atp4, stronger effect = lower value
  normalized growth: 0.983 (inactive)
S. cerevisiae deletion strains, locus YPL106C, strain sse1, stronger effect = lower value
  normalized growth: 0.973 (inactive)
S. cerevisiae deletion strains, locus YPL240C, strain hsp82, stronger effect = lower value
  normalized growth: 0.993 (inactive)
S. cerevisiae deletion strains, locus YPL241C, strain CIN2, stronger effect = lower value
  normalized growth: 1.01 (inactive)
S. cerevisiae deletion strains, locus YPL256C, strain CLN2, stronger effect = lower value
  normalized growth: 1.06 (inactive)
S. cerevisiae deletion strains, locus YPR119W, strain clb2, stronger effect = lower value
  normalized growth: 0.987 (inactive)
S. cerevisiae deletion strains, locus YPR141C, strain kar3, stronger effect = lower value
  normalized growth: 1.02 (inactive)
S. cerevisiae deletion strains, locus YPR163C, strain tif3, stronger effect = lower value
  normalized growth: 0.889 (active)
S. cerevisiae deletion strains, locus YPR167C, strain met16, stronger effect = lower value
  normalized growth: 0.976 (inactive)
S. cerevisiae deletion strains, strain wtn01, stronger effect = lower value
  normalized growth: 0.841 (active)
S. cerevisiae strains, strain wild type, stronger effect = lower value
  normalized growth: 0.879 (active)
